Data published in PubChem BioAssay (NCI).
About 79,000 compounds went through this panel and 15% of them were active in at least one assay; those are over-represented in the sample as a whole. Calls of active or inactive are those of the source. Rule as the data show it: active = growth inhibition above about 70%; inactive = the rest.

Experiments:
[1] = NCI Yeast Anticancer Drug Screen. Data for the rad52 strain (AID 147);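 also: 0% = growth of vehicle-treated control cultures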; conditions: S. cerevisiae rad52 mutant growth inhibition, hits give high values
Outline: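 Compounds are applied to a genetically defined yeast strain lacking normal DNA damage repair, and inhibition of growth is expressed relative to cultures given vehicle only.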

[2] = NCI Yeast Anticancer Drug Screen. Data for the wt1 strain (AID 149);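 also: 0% = growth of vehicle-treated wt1 cultures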; conditions: S. cerevisiae wt1 strain (SPY 50644) growth inhibition, hits give high values
Outline: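 wt1 strain grown with compound or vehicle; inhibition taken from the growth difference.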

[3] = NCI Yeast Anticancer Drug Screen. Data for the rad50EPP+ strain (AID 151);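 also: 0% = growth of vehicle-treated control cultures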; conditions: S. cerevisiae rad50 mutant strain, hits give high values
Outline: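 Compounds were applied to the rad50EPP+ yeast strain, which bears a defined DNA repair alteration, and growth inhibition was determined relative to vehicle-treated cultures.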

[4] = NCI Yeast Anticancer Drug Screen. Data for the mgt1 strain (AID 153); conditions: S. cerevisiae mgt1 mutant growth inhibition, hits give high values
Outline: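 Strain: mgt1 yeast, one of a set carrying defined DNA damage repair or cell cycle control alterations. Compound-treated growth compared with vehicle.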

[5] = NCI Yeast Anticancer Drug Screen. Data for the rad50 strain (AID 155);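 also: 0% = growth of vehicle-only cultures of the same strain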; conditions: S. cerevisiae rad50 strain growth inhibition, hits give high values
Outline: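 DNA repair mutant yeast, compound exposure, growth read-out; inhibition is taken relative to vehicle.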

[6] = NCI Yeast Anticancer Drug Screen. Data for the mec2-1 strain (AID 157); conditions: S. cerevisiae mec2-1 strain, hits give high values
Outline: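 Strain: mec2-1 (DNA repair/cell cycle alteration). Compound exposure, then growth measured; inhibition expressed relative to vehicle.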

[7] = NCI Yeast Anticancer Drug Screen. Data for the rad14 strain (AID 159);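 also: 0% = growth of vehicle-treated control cultures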; conditions: S. cerevisiae rad14 strain growth inhibition, hits give high values
Outline: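 DNA repair-defective yeast, compound-exposed; % growth inhibition derived by comparison with vehicle-treated controls.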

[8] = NCI Yeast Anticancer Drug Screen. Data for the sgs1 mgt1 strain (AID 161);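 also: 0% = growth of cultures given vehicle only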; conditions: S. cerevisiae sgs1 mgt1 strain, hits give high values
Outline: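 Test agents were incubated with a DNA-repair-mutant yeast strain. Growth was then read and compared against vehicle-treated controls.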

[9] = NCI Yeast Anticancer Drug Screen. Data for the CLN2oe strain (AID 163);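 also: 0% = growth of vehicle-only control cultures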; conditions: S. cerevisiae CLN2oe strain, hits give high values
Outline: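 Growth of a genetically modified yeast strain is measured after compound exposure and compared with cultures given vehicle alone.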

[10] = NCI Yeast Anticancer Drug Screen. Data for the cln2 rad14 strain (AID 165);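 also: 0% = growth equal to vehicle treated cultures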; conditions: S. cerevisiae cln2 rad14 strain, hits give high values
Outline: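 Compounds are applied to the cln2 rad14 yeast strain, and growth is then compared with that of vehicle-treated cultures to give inhibition.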

[11] = NCI Yeast Anticancer Drug Screen. Data for the bub3 strain (AID 167); conditions: S. cerevisiae bub3 mutant strain, hits give high values
Outline: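 In this screen, a yeast mutant lacking normal mitotic checkpoint function is challenged with compound. Relative growth versus vehicle gives the inhibition value.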

[12] = NCI Yeast Anticancer Drug Screen. Data for the wt2 strain (AID 169);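 also: 0% = growth of vehicle-treated yeast cultures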; conditions: S. cerevisiae wt2 strain growth inhibition, hits give high values
Outline: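 This strain belongs to a panel of yeast strains with defined genetic alterations in DNA damage repair or cell cycle control. Compounds are applied, and growth inhibition is measured against vehicle-treated cultures.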

[13] = NCI Yeast Anticancer Drug Screen. Data for the mlh1 strain (AID 171);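 also: 0% = growth of vehicle-treated control cultures of the same strain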; conditions: S. cerevisiae mlh1 strain growth inhibition, hits give high values
Outline: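 Growth of the mutant yeast strain after compound exposure, expressed as inhibition relative to vehicle-only controls.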

[14] = NCI Yeast Anticancer Drug Screen. Data for the sgs1 strain (AID 173);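 also: 0% = growth of vehicle-only control cultures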; conditions: S. cerevisiae sgs1 mutant, hits give high values
Outline: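 Growth of a yeast strain bearing a defined genetic alteration is measured after compound treatment. Inhibition is expressed relative to vehicle-only controls.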

[15] = NCI Yeast Anticancer Drug Screen. Data for the mlh1 rad18 strain (AID 175); conditions: S. cerevisiae mlh1 rad18 strain growth inhibition, hits give high values
Outline: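 Read-out is yeast growth inhibition, calculated against vehicle-only controls. The compound was applied to a strain engineered with DNA damage repair alterations.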

[16] = NCI Yeast Anticancer Drug Screen. Data for the rad18 strain (AID 177); conditions: S. cerevisiae rad18 mutant growth inhibition, hits give high values
Outline: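 Growth of the mutant yeast strain after compound exposure, normalised to vehicle-only cultures.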

[17] = at 5.0 µM (retest, dose inferred, filed as 0.5)
[18] = at 50.0 µM (retest, dose inferred, filed as 5.0)

Measured: growth inhibition

CCOc1ccc(N)c(S)c1
inactive: [1]; at 1.2 µM 1% | [1]; at 3.7 µM 3% | [1]; at 11.0 µM 10% | [2]; at 1.2 µM 0% | [2]; at 3.7 µM 4% | [2]; at 11.0 µM 7% | [2]; at 33.0 µM 38% | [3]; at 1.2 µM 0% | [3]; at 3.7 µM -4% | [3]; at 11.0 µM 10% | [4]; at 1.2 µM 0% | [4]; at 3.7 µM -1% | [4]; at 11.0 µM 6% | [5]; at 1.2 µM 1% | [5]; at 3.7 µM -45% | [5]; [17] 0% | [5]; at 11.0 µM 34% | [6]; at 1.2 µM 0% | [6]; at 3.7 µM 4% | [6]; [17] -1% | [6]; at 11.0 µM 17% | [6]; at 33.0 µM 68% | [7]; at 1.2 µM -2% | [7]; at 3.7 µM -7% | [7]; at 11.0 µM 1% | [7]; at 33.0 µM 54% | [8]; [17] 9% | [9]; at 1.2 µM 0% | [9]; at 3.7 µM -6% | [9]; at 11.0 µM -4% | [9]; at 33.0 µM 4% | [10]; [17] 9% | [11]; at 1.2 µM 0% | [11]; at 3.7 µM 4% | [11]; [17] 1% | [11]; at 11.0 µM 23% | [11]; [18] 27% | [12]; at 1.2 µM -1% | [12]; at 3.7 µM 8% | [12]; at 11.0 µM 3% | [13]; at 1.2 µM 0% | [13]; at 3.7 µM 3% | [13]; at 11.0 µM 10% | [14]; at 1.2 µM -3% | [14]; at 3.7 µM 0% | [14]; at 11.0 µM 18% | [15]; [17] 2% | [16]; at 1.2 µM 1% | [16]; at 3.7 µM 0% | [16]; at 11.0 µM 9%
active: [1]; at 33.0 µM 79% | [1]; at 100.0 µM 97% | [2]; at 100.0 µM 97% | [3]; at 33.0 µM 97% | [3]; at 100.0 µM 96% | [4]; at 33.0 µM 71% | [4]; at 100.0 µM 98% | [5]; at 33.0 µM 88% | [5]; [18] 98% | [5]; at 50.0 µM 93.6% | [5]; at 100.0 µM 97% | [6]; [18] 96% | [6]; at 50.0 µM 91.3% | [6]; at 100.0 µM 98% | [7]; at 100.0 µM 98% | [8]; [18] 97% | [8]; at 50.0 µM 98.2% | [9]; at 100.0 µM 91% | [10]; [18] 98% | [10]; at 50.0 µM 97% | [11]; at 33.0 µM 97% | [11]; at 50.0 µM 98% | [11]; at 100.0 µM 96% | [12]; at 33.0 µM 86% | [12]; at 100.0 µM 97% | [13]; at 33.0 µM 82% | [13]; at 100.0 µM 98% | [14]; at 33.0 µM 97% | [14]; at 100.0 µM 96% | [15]; [18] 98% | [15]; at 50.0 µM 92% | [16]; at 33.0 µM 85% | [16]; at 100.0 µM 95%

CN(C)CCNc1ccc2ncn3c4ccc(O)cc4c(=O)c1c23
inactive: [1]; at 1.2 µM -10% | [1]; at 3.7 µM 3% | [1]; at 11.0 µM 4% | [1]; at 33.0 µM 3% | [1]; at 100.0 µM 30% | [2]; at 1.2 µM -21% | [2]; at 3.7 µM -6% | [2]; at 11.0 µM -21% | [2]; at 33.0 µM 0% | [2]; at 100.0 µM -27% | [3]; at 1.2 µM -33% | [3]; at 3.7 µM -12% | [3]; at 11.0 µM -21% | [3]; at 33.0 µM -1% | [3]; at 100.0 µM 5% | [4]; at 1.2 µM -5% | [4]; at 3.7 µM 7% | [4]; at 11.0 µM -19% | [4]; at 33.0 µM -10% | [4]; at 100.0 µM 2% | [5]; at 1.2 µM -14% | [5]; at 3.7 µM 4% | [5]; [17] 50% | [5]; at 11.0 µM -6% | [5]; at 33.0 µM 8% | [5]; at 50.0 µM -17.1% | [5]; at 100.0 µM 22% | [6]; at 1.2 µM -12% | [6]; at 3.7 µM -7% | [6]; [17] 0% | [6]; at 11.0 µM -4% | [6]; at 33.0 µM -9% | [6]; [18] 7% | [6]; at 50.0 µM -10.1% | [6]; at 100.0 µM -20% | [7]; at 1.2 µM -35% | [7]; at 3.7 µM -35% | [7]; at 11.0 µM -31% | [7]; at 33.0 µM -30% | [7]; at 100.0 µM -23% | [8]; [17] 13% | [8]; [18] 7% | [8]; at 50.0 µM -10.6% | [9]; at 1.2 µM -12% | [9]; at 3.7 µM 1% | [9]; at 11.0 µM 9% | [9]; at 33.0 µM 13% | [9]; at 100.0 µM 8% | [10]; [17] 9% | [10]; [18] 12% | [10]; at 50.0 µM 27.6% | [11]; at 1.2 µM -19% | [11]; at 3.7 µM -12% | [11]; [17] 11% | [11]; at 11.0 µM -14% | [11]; at 33.0 µM 3% | [11]; [18] 11% | [11]; at 50.0 µM -1% | [11]; at 100.0 µM 7% | [12]; at 1.2 µM -8% | [12]; at 3.7 µM -3% | [12]; at 11.0 µM -2% | [12]; at 33.0 µM -8% | [12]; at 100.0 µM -11% | [15]; [17] 4% | [15]; [18] 12% | [15]; at 50.0 µM -48.5% | [16]; at 1.2 µM -23% | [16]; at 3.7 µM -1% | [16]; at 11.0 µM -9% | [16]; at 33.0 µM -12% | [16]; at 100.0 µM -12%
active: [5]; [18] 86%
